Source: PubChem
A selection: hits, their analogues and other compounds. The true share with any hit is near 0.99%.
SARS PLpro yeast-1 = inhibitors of SARS-CoV papain-like protease in yeast. hit rate 0.19% among 330,000. Potency, µM (highest dose often 32.9 µM), for the others: top-dose activity, positive = growth rescue, usual class: activators. S. cerevisiae expressing SARS-CoV PLpro, growth rescue. AID 485353; calls by dose curve; further: potency means the concentration at half of the fitted maximal effect; 0% is about no effect; nearly all actives have a fitted effect of over 55% in size
AmpC detergent = blocks E. coli AmpC beta-lactamase in detergent assay; AmpC hydrolysis of nitrocefin, absorbance 480 nm, 0.01% Triton; AID 485294; hit rate 0.041% among 370,000; P00811; Potency, µM (titrated, usually from 114 µM), for inactives: at the top dose activity change, negative = inhibition, actives largely listed as inhibitors;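 further: potency means the concentration at half of the fitted maximal effect; 0% = no-compound wells and -100% = no-enzyme wells; nearly all actives have a fitted effect of over 25% in size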
Target sequence (P00811 whole entry, looked up): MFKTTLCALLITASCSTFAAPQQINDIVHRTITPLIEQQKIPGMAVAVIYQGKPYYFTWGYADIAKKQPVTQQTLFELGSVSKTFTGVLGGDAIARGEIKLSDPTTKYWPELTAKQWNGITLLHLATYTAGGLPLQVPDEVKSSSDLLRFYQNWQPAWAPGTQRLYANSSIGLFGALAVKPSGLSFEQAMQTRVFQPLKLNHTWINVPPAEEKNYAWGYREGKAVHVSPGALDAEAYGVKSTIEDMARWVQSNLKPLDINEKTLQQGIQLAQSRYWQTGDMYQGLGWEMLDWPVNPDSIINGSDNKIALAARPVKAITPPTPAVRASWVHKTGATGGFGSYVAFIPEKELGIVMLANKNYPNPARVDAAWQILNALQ
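20 mM phosphate pH 7.0 + 0.01% (detergent screen) or 0.0001% Triton X-100; 5.3 nM AmpC reagent; cpd preinc 15 min RT; nitrocefin (800 uM stock) to start; A480 q20 s × 4 min; Activity was normalised to no-enzyme and no-compound control wells.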
AMA1 RON2 block = disrupts binding of P. falciparum AMA1 to RON2; AlphaScreen AMA1-biotinylated RON2 peptide binding; Potency, µM (highest dose often 58.2 µM), for inactives: top-dose activity change, negative = inhibition, hits mostly inhibitors; hit rate 0.2% among 360,000; AID 720542;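 further: potency means the concentration at half of the fitted maximal effect; 0% = vehicle wells and -100% = peptide control; nearly all actives have a fitted effect of over 45% in size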
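AMA1 (3D7) with his tag at 25 nM final met compounds first, then biotinylated RON2 peptide at 25 nM; detection used donor plus acceptor beads, 10 µg/mL apiece, read by AlphaScreen after 30 min at room temperature.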
NS1 function inh = blocks influenza NS1 protein function | hit rate 0.4% among 270,000 | Potency, µM (highest dose often 46.1 µM), without a hit: top-dose activity, positive = more growth | AID 2326; calls by dose curve; further: potency means the concentration at half of the fitted maximal effect; actives are rising curves; nearly all actives have a fitted effect of over 50% in size
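Recovery from NS1-induced slow growth read by OD600 in budding yeast switched to galactose assay medium (pH 6.0, -URA) at 1:100 dilution. Compound 23 nl per well; the matching strain lacking NS1 serves as control.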
AmpC no deterg = inhibitors of E. coli AmpC beta-lactamase without detergent; P00811; AmpC nitrocefin hydrolysis, absorbance 480 nm, 0.0001% Triton; Potency, µM (top dose mostly 57.1 µM), for inactives: at the highest dose activity change, negative = inhibition, actives largely listed as inhibitors; hit rate 0.52% among 330,000;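 further: potency means the concentration at half of the fitted maximal effect; plate controls were no compound for no effect and no enzyme for full effect; nearly all actives have a fitted effect of over 20% in size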
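20 mM phosphate pH 7.0 + 0.01% (detergent screen) or 0.0001% Triton X-100; 5.3 nM AmpC reagent; cpd preinc 15 min RT; nitrocefin (800 uM stock) to start; A480 q20 s × 4 min; Activity was normalised to no-enzyme and no-compound control wells.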
SARS PLpro yeast-2 = Validates SARS-CoV PLpro inhibitor hits in yeast | yeast expressing SARS-CoV PLpro, growth phenotype rescue | calls only | hit rate 19% among 1,000 | shares compounds with SARS PLpro yeast-1; call rule not given here
Starred values were filed as active, the others as inactive; i = inactive; ? = inconclusive; · = no result shown; + = active, no number; ! = a repeat was not active; [ ] = remark or other dose. Unless noted, the call rests on the fitted dose curve; in most records, active means well fitted curve in the direction sought with a large enough effect; inconclusive means small, poorly fitted or top-dose-only effect, or another doubt; inactive means no such curve, though single readings can be large; an effect the other way counts as inactive or inconclusive.

SMILES	SARS PLpro yeast-1	AmpC detergent	AMA1 RON2 block	NS1 function inh	AmpC no deterg	SARS PLpro yeast-2
CCOc1ccccc1NC(=O)CSc1nc2ccccc2c2nc(CCn3cncc3C)nn12	·	-9%	·	·	·	·
Cc1cccc(NC(=S)NNC(=O)COc2ccc(Cl)cc2Cl)c1	10µM*	-7%	45%[11.6 µM]	21%	-25%	+
Cc1ccc(CNC(=O)c2cnc(N(C)C)nc2)cc1	·	-5%	·	·	·	·
O=C(O)CSc1c(-c2ccccc2)c2cc(Cl)ccc2[nH]c1=O	?	-3%	-6%	27%	-11%	i
Cc1nc(C)c(CCNS(=O)(=O)c2ccc(C)c(C)c2)s1	·	4%	·	·	·	·
COc1ccc(-n2ncc(C(=O)N3CCN(c4ccccn4)CC3)c2C2CCN(C(=O)OC(C)(C)C)CC2)cc1	·	17%	·	·	·	·
Nc1nc(SCc2ccccc2Cl)nc2nc3c(cc12)CCCC3	?	-1%	31%	4%	-28%	i
Cc1cccc(NC(=O)COC(=O)CNC(=O)C2CCCCC2)c1	?	0%	29%	2%	18%	i
O=C(N/N=C/c1c(O)n(C2CC2)c(=S)[nH]c1=O)c1ccccc1O	13µM*	-9%	-21%	16%	-28%	i
CCOC(=O)CN1CC23C=CC(O2)C(C(=O)NC2CCCCCC2)C3C1=O (stereo not given)	-8%	-12%	5%	8%	-3%	·
CCOC(=O)c1cccc(NC(=O)CCc2c(C)nn(-c3ccc(N4CCCC4)nn3)c2C)c1	·	-5%	·	·	·	·
COc1ccc(C2=C(N3CCN(c4cc(C)ccc4C)CC3)c3ccccc3C2=O)cc1	·	11%	·	·	·	·
CCCCCN(C(=O)NC(=O)Nc1ccc(C)cc1)S(=O)(=O)c1ccccc1	3.2µM*	-1%	-3%	-10%	-18%	i
Cc1ccc(CNC(=O)CS(=O)(=O)Cc2nc(-c3ccccc3C)oc2C)cc1	·	-2%	·	·	·	·
O=C(NN=Cc1ccc(O)cc1O)c1ccccc1NS(=O)(=O)c1cccs1	1.1µM*	·	70%	·	-35%	i
CCN(Cc1ccccc1)S(=O)(=O)c1ccc(N2CCCCS2(=O)=O)cc1	·	-6%	·	·	·	·
COc1ccc(N(CC(=O)Nc2cc(Cl)ccc2OC)S(=O)(=O)c2c(C)noc2C)cc1	?	-16%	-3%	-24%	32%	+
Cc1nn(CC(=O)N2CCN(c3ccccc3)CC2)c(=O)c2cc3cc(F)ccc3n12	·	13%	·	·	·	·
N#C/C(=C\C=C\c1ccccc1[N+](=O)[O-])C(=O)NC1CCCCC1	?	-4%	-10%	·	-34%	i
O=C(Nc1ccc(NC(=O)c2ccco2)cc1)c1ccc2c(c1)OCO2	?	-1%	0%	1%	-42%	+
Cc1ccc(Cl)cc1NC(=O)c1ccc(-c2nc(CSc3ccccc3)c(C)o2)cc1	·	14%	·	·	·	·
COC(=O)c1ccc(C(=O)OC)c(NC(=O)N2CC3CCCN3c3ccccc32)c1 (stereo not given)	·	3%	·	·	·	·
CCOC(=O)N1CCN(C(=O)CSCC(=O)Nc2nc(-c3ccc(Cl)s3)cs2)CC1	13µM*	-8%	-4%	-13%	-14%	?
CCCCCC(C)NC(=O)c1ccoc1C (stereo not given)	·	?	12%	-27%	-15%	i
Cc1nn(C)c(C)c1/C=C1/CC2C3CC=C4CC(O)CCC4(C)C3CCC2(C)C1=O (stereo not given)	13µM*	1%	?	-15%	28%	i
SMILES	SARS PLpro yeast-1	AmpC detergent	AMA1 RON2 block	NS1 function inh	AmpC no deterg	SARS PLpro yeast-2
CC(=O)NC(c1ccc(Cl)cc1Cl)c1ccc2cccnc2c1O (stereo not given)	?	-14%	-48%	-104%	10%	i
COc1ccc(S(=O)(=O)Nc2cc(C(=O)NC(C)C)ccc2N2CCOCC2)cc1	7%	-8%	-1%	-52%	11%	·
c1ccc(/C(=N/Nc2nc3ccccc3s2)c2ccccn2)cc1	·	·	·	-44%	·	·
CC(NC(=O)c1ccc(N(C)C)cc1)C1CC2CCC1C2 (stereo not given)	22µM*	-1%	0%	13%	-11%	i
O=C(Nc1ccc(Cl)cc1)N(CCCN1CCOCC1)Cc1cccs1	?	?	-4%	-13%	25%	i
CCN(CC)S(=O)(=O)c1ccc2c(c1)N(CC(=O)NCCCN1CCN(c3cc(C)ccc3C)CC1)C(=O)CO2	·	5%	·	·	·	·
Cc1c(Cl)cccc1NC(=S)NCc1cccs1	14µM*	7%	14%	-11%	-25%	+
COc1cccc(/C=N/Nc2ncnc(Cl)c2N)c1O	4.5µM*	?	-19%	-28%	-23%	i
NC(=S)Nc1cccc2cccnc12	?	-3%	-3%	3%	-11%	i
CC(=NCc1cccnc1)c1c(O)n(-c2ccccc2C)c(=O)[nH]c1=O	3.5µM*	2%	12%	8%	-5%	i
Cc1c(C(=O)N2CCC(c3nc4ccccc4s3)CC2)oc2ccc(Cl)cc12	·	16%	·	·	·	·
CCOc1ccc(-n2c(O)c(/C=N/NC(=O)C3COc4ccccc4O3)c3ccccc3c2=O)cc1 (stereo not given)	11µM*	-12%	85%	?	-21%	?
COCCN1C=C(C(=O)OC)C(c2ccc3c(c2)OCO3)C(C(=O)OC)=C1	10%	-16%	6%	0%	28%	·
CN(CC(=O)Nn1cnnc1)S(=O)(=O)c1ccc(Br)cc1	3.5µM*	-6%	-5%	-46%	-10%	i
CC(C)C(=O)NC(c1cccc([N+](=O)[O-])c1)c1ccc2cccnc2c1O (stereo not given)	3.2µM*	?	1%	·	-27%	i
COc1cccc(C2/C(=C(\O)c3ccc4c(c3)OCCO4)C(=O)C(=O)N2Cc2cccnc2)c1 (stereo not given)	?	5%	1%	-2%	-14%	i
Oc1ccc(CN2CCC(Cc3ccccc3)CC2)c2cccnc12	2.5µM*	8%	-66%	·	-21%	?
COc1ccc(S(=O)(=O)n2nc(-c3ccco3)nc2NCc2ccc(N(C)C)cc2)cc1	·	1%	·	·	·	·
CCN(CC)S(=O)(=O)c1ccc(NC(=O)c2nn(C)c3c2CSc2ccccc2-3)cc1	·	-5%	·	·	·	·
CCC(=O)c1ccc(N2CCN(C(=O)c3cc([N+](=O)[O-])ccc3N3CCN(C)CC3)CC2)c(F)c1	?	3%	10%	5%	50%	+
CCN1C(=O)/C(=C2/C=CC=CN2C)OC1=S	11µM*	?	-5%	-144%	-15%	i
Cc1ccc(C(=O)c2c(N)c(C(=O)Nc3ccccc3Cl)c3ccccn23)cc1	·	15%	·	·	·	·
